According to PubChem BioAssay AID493191 (Broad Institute, 2011):
Screen size: about 1,300 compounds; about 330 (25%) were called active. How the calls were made is not given here. These entries were drawn from the full list. Entries with a potency or affinity are not part of this list.

Test: growth inhibition of MALME3 cells – cell-based, CellTiter-Glo, cherry-picked, orthogonal assay for MITF inhibitor project, dose response (AID 493191)
Details: MALME3 melanoma viability, CellTiter-Glo luminescence, 24 h; series mostly up to 35 µM

| SMILES | outcome |
| --- | --- |
| Cc1ccccc1NCc1nc2ccccc2n1C | inactive |
| O=C(c1cc2ccccc2oc1=O)N1CCN(c2ncccn2)CC1 | inactive |
| N#C/C(=C\c1ccc(OCc2ccc(C(=O)O)cc2)cc1)C(=O)N1CCOCC1 | inactive |
| N#Cc1nc(/C=C/c2ccccc2)oc1NCCCN1CCOCC1 | inactive |
| CCN1CCN(c2ccc(Nc3ccnc4ccccc34)cc2)CC1 | inactive |
| CCn1c(C)cc(C(=O)CN2C(=O)c3ccccc3S2(=O)=O)c1C | inactive |
| Cc1ccc(SCc2cn3cc(Cl)ccc3n2)cc1 | inactive |
| Cc1ccc(-c2c[n+](Cc3cccc(Cl)c3)c3n2CCC3)cc1 | inactive |
| CC(OC(=O)c1ccc([N+](=O)[O-])s1)C(=O)NC1CCCCC1C (stereo not given) | inactive |
| CCN(CC(=O)Nc1ccc2c(c1)OCCO2)C(=O)c1ccc([N+](=O)[O-])s1 | inactive |
| CCOC(=O)Cn1c(=NC(=O)c2ccc([N+](=O)[O-])s2)sc2ccccc21 | inactive |
| Nc1nc2ccccc2n1/N=C/c1ccc(-c2ccccc2)o1 | inactive |
| O=[N+]([O-])c1ccc(/C=N/n2c(CO)nc3ccccc32)s1 | inactive |
| C=CCn1c(C)cc(C(=O)CN2C(=O)c3ccccc3S2(=O)=O)c1C | inactive |
| Cn1c(/C=C/c2cccc([N+](=O)[O-])c2)c([N+](=O)[O-])c(=O)n(C)c1=O | inactive |
| Nc1ccc(-c2cc3ccccc3c(=O)o2)cc1 | inactive |
| Cn1c(COc2ccccc2Br)nc2ccccc21 | inactive |
| O=C(CN1CCCCC1)Nc1scc2c1c(=O)oc1ccccc12 | inactive |
| CCc1ccc(-c2cc(C(=O)Nn3cnnc3)c3ccccc3n2)cc1 | inactive |
| O=C(Nc1ccccc1N1CCOCC1)c1ccc([N+](=O)[O-])o1 | inactive |
| Cc1cn(CCC(=O)Nc2ccccc2N2CCOCC2)c2ccccc12 | inactive |
| FC(F)(F)Oc1ccc(-c2cn3cccnc3n2)cc1 | inactive |
| CCN(CCO)c1ccc(N=Nc2cc(C)[nH]n2)cc1 | inactive |

| SMILES | outcome |
| --- | --- |
| COc1cc(/C=C/C(=O)c2ccc3c(c2)OCCO3)cc(Br)c1OCC(=O)N(C)C | inactive |
| COCc1cc(C)nc2sc(C(=O)Nc3ccc(OC)cc3)c(N)c12 | inactive |
| Cc1cc(C)c2nc(N3CCC(C(=O)NCCCN4CC(C)CC(C)C4)CC3)sc2c1 (stereo not given) | inactive |
| Cc1ccccc1-c1nc(CN2CCC(C(=O)NCCCN3CCCC(C)C3)CC2)c(C)o1 (stereo not given) | inactive |
| COc1cc(-c2nnc(-c3ccco3)o2)ccc1OCc1ccccc1 | inactive |
| COc1ccc(-c2nc3n(c2C)Cc2ccccc2-3)cc1 | inactive |
| COc1ccc(-c2nc(-c3ccccc3OC)no2)cc1OC | inactive |
| Cn1nnnc1Sc1ncnc2scc(-c3ccc[nH]3)c12 | inactive |
| S=c1[nH]nc(-c2ccco2)n1/N=C/C(Cl)=C/c1ccccc1 | inactive |
| Cc1ccc2nc(-c3cccnc3)oc2c1 | inactive |
| Oc1cc(NCc2cccnc2)ccc1-c1nc2ccccc2o1 | inactive |
| O=C(Nc1ccc(-c2nc3ncccc3o2)cc1)c1ccc([N+](=O)[O-])o1 | inactive |
| O=C(Nc1ccccc1Cl)c1cc(=O)c2ccccc2o1 | inactive |
| CC(=NNC(=S)N1CCN(c2ccccn2)CC1)c1nccs1 | inactive |
| Oc1c(Cl)cc(Cl)cc1/C=N/Nc1ncc(Br)cn1 | inactive |
| CC(C)(C)C1CCC(OC(=O)CN2CCCCC2)CC1 (stereo not given) | inactive |
| Cc1ccc(NC(=O)Nc2ccccc2)nc1 | inactive |
| COc1cc(C2C(C#N)=C(N)Oc3cc(N(C)C)ccc32)cc2c1OCO2 (stereo not given) | inactive |
| Cc1ccc(/C=c2/sc3n(c2=O)CCCN=3)o1 | inactive |
| O=C(Cn1cc(/C=C\[N+](=O)[O-])c2ccccc21)Nc1ccccc1 | inactive |
| Cc1cc(/C=C2\Sc3ccccc3N2C)cc(C)[n+]1CC1CCCO1 (stereo not given) | inactive |
| O=C(O)c1cccc(COc2ccccc2Cl)c1 | inactive |
| COc1cc(C(=O)N/N=C(\c2ccccc2)c2ccccn2)cc(OC)c1OC | inactive |

| SMILES | outcome |
| --- | --- |
| Cc1ccc2c(c1)COc1c3ccc(C(=O)O)cc3nn1-2 | inactive |
| COc1cc(/C=N/NS(=O)(=O)c2ccc(C)cc2)ccc1OCc1cccc(C(=O)O)c1 | inactive |
| COc1cc(/C=N/NS(=O)(=O)c2ccc3ccccc3c2)ccc1OCc1ccc(C(=O)O)cc1 | inactive |
| CCOc1cc(/C=C2/NC(=S)NC2=O)ccc1OCc1ccc([N+](=O)[O-])cc1 | inactive |
| CCOc1cc(/C=N/Nc2cccc(C(=O)O)c2)ccc1OC(=O)c1ccccc1 | inactive |
| Cc1cc(/C(N)=N/OC(=O)c2ccc(Cl)cc2)no1 | inactive |
| CCCCN=C(C)c1c(O)c2ccccc2oc1=O | inactive |
| Cc1ccc(/C=N/Nc2ccc(C(=O)O)cc2)s1 | inactive |
| CC(C)(C)c1ccc(/C=N/Nc2ccc(C(=O)O)cc2)cc1 | inactive |
| Cc1csc(NC(=O)Cc2c(F)cccc2Cl)n1 | inactive |
| Cc1cc(C)n(CCC(=O)N/N=C/c2c(O)ccc3ccccc23)n1 | inactive |
| Cc1ccc(-n2[nH]c(=O)c(-c3ccccn3)c2C)cc1 | inactive |
| Cc1cccc(N(O)C(=O)Nc2cccc(Cl)c2)c1 | inactive |
| COc1ccc(NCc2nc3ccccc3n2C)cc1 | inactive |
| Cn1c(COc2ccccc2)nc2ccccc21 | inactive |
| CCOC(=O)/C=c1\s/c(=C\c2ccc3cc(OC)ccc3c2)c(=O)n1CC(=O)NCC1CCCO1 (stereo not given) | inactive |
| O=C(COC(=O)CCN1C(=O)/C(=C\C=C\c2ccccc2)SC1=S)Nc1cc(F)ccc1F | inactive |
| O=C(Nc1ccccn1)c1ccc(Br)s1 | inactive |
| N=c1n(CC(=O)c2ccc(Br)cc2)c2ccccc2n1Cc1ccccc1 | inactive |
| O=C(CCl)N1c2ccccc2SCC1c1ccccc1 (stereo not given) | inactive |
| COc1ccc(COC(=O)c2n[nH]c3ccccc23)cc1F | inactive |
| CC(=O)N(\C=C/C=C/C=C1\Sc2ccccc2C1=O)c1ccccc1 | inactive |
| Nc1c(-c2ccc(Cl)cc2)nnn1-c1ccccc1 | inactive |

| SMILES | outcome |
| --- | --- |
| CCSc1nc2c(cnn2-c2ccccc2)c(=O)n1N | inactive |
| COc1cc2c(cc1OC)C(SC)=NC1(CCCC1)C2 | inactive |
| CN(C)c1ccc(/C=C(\C#N)c2ccccn2)cc1 | inactive |
| Cc1ccccc1Cn1c(=N)n(CC(=O)c2ccc([N+](=O)[O-])cc2)c2ccccc21 | inactive |
| N=c1n(CC(=O)c2ccc([N+](=O)[O-])cc2)c2ccccc2n1Cc1ccccc1Cl | inactive |
| O=C(C[n+]1cccc2ccccc21)c1ccc([N+](=O)[O-])cc1 | inactive |
| O=C(/C=C/NNC(=O)c1ccccc1)c1ccc([N+](=O)[O-])cc1 | inactive |
| Cc1ccccc1C(=O)O/N=C(\N)c1ccc([N+](=O)[O-])cc1 | inactive |
| CCN1CCN(/C=N/c2nc3c(s2)CCCC3)CC1 | inactive |
| CC(Oc1cccc(Br)c1)C(=O)NNC(=O)c1ccccn1 (stereo not given) | inactive |
| Cc1cnn(C(=S)NCCc2ccccc2)c1 | inactive |
| O=C(Cn1cnc2c(oc3ccccc32)c1=O)c1ccccc1 | inactive |
| CCCCOC(=O)c1[nH]c(C)c(C(=O)OC)c1C | inactive |
| CCOC(=O)c1c(NC(C)=O)sc2c(OCC(O)CNC(C)(C)C)c(Br)ccc12 (stereo not given) | inactive |
| CC(/C=N/NC(=O)c1cc(-c2ccncc2)nc2ccccc12)=C\c1ccco1 | inactive |
| O=C(CCC1CCCN(C(=O)c2cc3ccccc3o2)C1)NCc1ccc(F)c(F)c1 (stereo not given) | inactive |
| COC(=O)[C@@H](C)NC(=O)c1ccc2oc(CCc3ccccc3)nc2c1 | inactive |
| COC(=O)[C@@H]1C[C@]2(OC(=O)c3ccccc3)C=CC(=O)C[C@@H]2N1C(=O)OCc1ccccc1 | inactive |
| O=C1CN(c2ccccc2)C(=S)N1C(=O)c1ccccc1 | inactive |
| COc1ccc2oc3ccc(OC)cc3c(=O)c2c1 | inactive |
| Cc1cc(C(=O)COc2cccnc2[N+](=O)[O-])c(C)n1-c1ccccc1 | inactive |
| COC(=O)c1ccc(-n2c(C)cc(C(=O)CCl)c2C)cc1 | inactive |
| Cc1cc(-n2c(C)cc(C(=O)CCl)c2C)no1 | inactive |

| SMILES | outcome |
| --- | --- |
| Cc1cc(C(=O)CCl)c(C)n1CCc1ccc(F)cc1 | inactive |
| CC(C)(C)c1ccc(-c2noc(CCC(=O)NCC3CCCO3)n2)cc1 (stereo not given) | inactive |
| Cc1cc(NCCCn2ccnc2)n2ncc(-c3ccccc3)c2n1 | inactive |
| O=C(NCc1ccco1)c1ccc(COCC(F)(F)F)cc1 | inactive |
| COc1ccc(S(=O)(=O)Nc2ccc(O)c3ccccc23)cc1 | inactive |
| O=[N+]([O-])c1ccccc1OCCOc1ccccc1[N+](=O)[O-] | inactive |
| CCOC(=O)CSC1=NC(=O)/C(=C\c2ccc(OC(C)=O)cc2)S1 | inactive |
| CCOc1ccc(/C=C2\SC(=S)N(CCC(=O)O)C2=O)cc1 | inactive |
| CCOC(=O)c1sc(NC(=O)Nc2ccc(Cl)cc2)nc1C | inactive |
| CCOC(=O)CSc1nc2cc(OCC)ccc2cc1C#N | inactive |
| COc1ccc(CNC(=O)CN2C(=O)C3C4C=CC(C4)C3C2=O)cc1 (stereo not given) | inactive |
| CC(C)(C)c1ccc(-c2cc(N)n[nH]2)cc1 | inactive |
| COCCn1c(C)cc(C(=O)CSc2nnc(C)s2)c1C | inactive |
| COc1ccc(CCC(=O)N2CCc3ccccc32)cc1 | inactive |
| O=C(CCl)N1c2ccccc2CCc2ccccc21 | inactive |
| CC(=O)c1sc(N/N=C\c2ccc(N(C)C)cc2)nc1C | inactive |
| COc1cccc(C(=O)Nc2ccc3c(cc2=O)[C@@H](NC(C)=O)CCc2cc(OC)c(OC)c(OC)c2-3)c1 | inactive |
| O=C1c2ccccc2C(=O)N1CCOc1ccccc1 | inactive |
| O=C(/C=C/c1cccc([N+](=O)[O-])c1)n1cnc2ccccc21 | inactive |
| Cc1nc2ccccn2c1C(=O)/C=C/c1cccc([N+](=O)[O-])c1 | inactive |
| CCOC(=O)C(=Cc1ccc(-n2ccnc2)cc1)C(=O)OCC | inactive |
| CC(=O)c1ccc(Sc2nnnn2-c2ccccc2)c([N+](=O)[O-])c1 | inactive |
| Cc1ccc(-n2ncc3c(SCC(N)=O)ncnc32)cc1C | inactive |
